The record followed here is PubChem BioAssay (NCI).

Some test systems named below: NCI-H226 lung; NCI-H322M lung; HOP-62 NSCLC; NCI-H460 lung; HOP-92 NSCLC; NCI-H522 lung; A549/ATCC NSCLC; 786-0 renal; COLO 205 colon.
Holding throughout (experiment): NCI-60 one-dose screen, 48 h (100 = growth as untreated, 0 = no growth, -100 = all killed)
Conditions in all cases: 10 µM

SMILES strings stand for the structures. Compounds without any hit were thinned out: in the full panel of roughly 83,000, 20% have a hit.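 The test compound was applied at a single concentration to cells in 96-well plates for 48 hours, and percent growth was recorded.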 Unmarked numbers belong to inactive results. Activity calls are given as the source filed them. The calls were made as follows: active = growth percent below 10; inactive = the rest.

As for `O=C(Cc1ccc2c(c1)CN(C1CCC(=O)NC1=O)C2=O)NCc1cccc2ccccc12` (stereo not drawn), the growth with NCI-H226 lung is 1.96% (active); in the test with NCI-H322M lung, -4.15% (active); with HOP-62 NSCLC, -23.1% (active); in the test on NCI-H460 lung, 45.7%; in the test on HOP-92 NSCLC it was -28.3% (active); in the test with NCI-H522 lung it was -21.4% (active). Further, the growth with A549/ATCC NSCLC is 7.72% (active); with 786-0 renal, -23.6% (active); in the test on COLO 205 colon it was -35.7% (active).
Take `CC(=O)Nc1nc(-c2ccc(N3CCN(C)CC3)c(NS(=O)(=O)c3ccc(C(F)(F)F)cc3)c2)cs1`: the growth with NCI-H226 lung is 40.1%; in the test with NCI-H322M lung, 88.2%; in the test on HOP-62 NSCLC it was 63.7%; with NCI-H460 lung, 31.3%; with HOP-92 NSCLC, 9.58% (active); in the test on NCI-H522 lung, 11.4%. Besides, the growth was 55.5% in the test with A549/ATCC NSCLC, -62.5% (active) with 786-0 renal and 36% in the test with COLO 205 colon.
In the case of `C=C1CCC2C3(C)COC(c4cc(F)cc(F)c4)OC3CCC2(C)C1C/C=C1/C(=O)OCC1O` (stereo not drawn), the growth with NCI-H226 lung was -20.9% (active); with NCI-H322M lung it was 24.5%; in the test on HOP-62 NSCLC, -64.1% (active); in the test on NCI-H460 lung, 13.1%; in the test with HOP-92 NSCLC, -52.4% (active); in the test with NCI-H522 lung, -79.8% (active). Also, the growth is 4.7% (active) in the test on A549/ATCC NSCLC, -90.5% (active) in the test on 786-0 renal and -68% (active) in the test with COLO 205 colon.
Take `[2H]C([2H])([2H])Oc1ccc2ncc(C#Cc3cncc(C(=O)Nc4ccc(CN5CCN(C)CC5)c(C(F)(F)F)c4)c3)n2n1`: the growth in the test on NCI-H226 lung was -65.8% (active); in the test with NCI-H322M lung, -98.9% (active); in the test with HOP-62 NSCLC, -41% (active); with NCI-H460 lung, 2.44% (active); with HOP-92 NSCLC it was -66.6% (active); with NCI-H522 lung it was -40.4% (active). The growth is -33% (active) in the test on A549/ATCC NSCLC, -28.6% (active) in the test with 786-0 renal and -62.2% (active) with COLO 205 colon.
For the compound `O=C(N=Nc1c(O)[nH]c2ccc(Br)cc12)c1ccc2nc(-c3ccccc3)[nH]c2c1`, the growth was -47.9% (active) in the test on NCI-H226 lung; -62.9% (active) with NCI-H322M lung; -61.9% (active) in the test with HOP-62 NSCLC; -73.5% (active) with NCI-H460 lung; -78.8% (active) with HOP-92 NSCLC; -79% (active) in the test with NCI-H522 lung. Besides, the growth in the test with A549/ATCC NSCLC was -24.6% (active); in the test on 786-0 renal, -92.9% (active); in the test with COLO 205 colon, -67.5% (active).
As to `CC(=O)Nc1ccc(-n2cnc3cc(-c4ccc(O)cc4)ccc32)cc1F`, the growth is 9.75% (active) with NCI-H226 lung; 52% in the test on NCI-H322M lung; 44.4% in the test on HOP-62 NSCLC; 10.5% in the test with NCI-H460 lung; 55.1% in the test with HOP-92 NSCLC; -42.7% (active) in the test with NCI-H522 lung. The growth with A549/ATCC NSCLC was 33.8%; in the test with 786-0 renal it was 32.4%; in the test with COLO 205 colon, -11.4% (active).
`Cc1ccc(-c2nc3ccc(C(=O)N=Nc4c(O)[nH]c5ccc(Cl)cc45)cc3[nH]2)cc1`: the growth in the test on NCI-H226 lung is -17.6% (active); in the test with NCI-H322M lung it was 3.76% (active); in the test with NCI-H460 lung, 4.47% (active); in the test on HOP-92 NSCLC, -35.8% (active); in the test on NCI-H522 lung, -81.3% (active); with A549/ATCC NSCLC it was 28%. Further, the growth with 786-0 renal is -42.9% (active); in the test on COLO 205 colon, 3.66% (active).
On to `CCCn1c(O)c(N=Nc2nc(-c3cc4ccccc4oc3=O)cs2)c2cc(Br)ccc21`, for which the growth with NCI-H226 lung was 93.9%; in the test with NCI-H322M lung it was 102%; in the test on NCI-H460 lung it was 110%; in the test with HOP-92 NSCLC, 86.3%; with NCI-H522 lung it was 93.4%; in the test on A549/ATCC NSCLC it was 110%. Also, the growth with 786-0 renal was 75.1%; with COLO 205 colon it was 139%.
For the compound `CN1C(=O)/C(=C/c2nccs2)SC1=S`, the growth is 87.2% in the test with NCI-H226 lung; 83.7% in the test with NCI-H322M lung; 111% with HOP-62 NSCLC; 91% in the test with NCI-H460 lung; 92.4% with HOP-92 NSCLC; 77.7% with NCI-H522 lung. Moreover, the growth is 98.5% in the test with A549/ATCC NSCLC, 105% with 786-0 renal and 119% with COLO 205 colon.
With `O=C(Nc1nc2ccc([N+](=O)[O-])cc2s1)Nc1cc(Cl)ccc1I`, the growth in the test with NCI-H226 lung is -50.9% (active); in the test with NCI-H322M lung, -9.64% (active); with HOP-62 NSCLC, -44% (active); in the test with NCI-H460 lung, -2.31% (active); in the test with HOP-92 NSCLC it was -32.5% (active); with NCI-H522 lung, -52.8% (active). Also, the growth is -9.31% (active) in the test on A549/ATCC NSCLC, -49.4% (active) in the test with 786-0 renal and -98.1% (active) in the test with COLO 205 colon.
With `O=C1N/C(=N\c2nccs2)S/C1=C\c1cccs1`, the growth with NCI-H226 lung was 19.9%; in the test on NCI-H322M lung, 45.2%; with HOP-62 NSCLC, 33.6%; in the test with NCI-H460 lung it was 14.7%; in the test on HOP-92 NSCLC, 68%; in the test on NCI-H522 lung, 21.2%. For the same compound, the growth in the test on A549/ATCC NSCLC was 26.8%; with 786-0 renal it was 43.2%; with COLO 205 colon it was 29%.
Consider `O=C1Nc2ccc(Cl)cc2/C1=C/c1ccc(OCc2ccccn2)cc1`, for which the growth with NCI-H226 lung is 1.26% (active); in the test on NCI-H322M lung, 64.2%; in the test on HOP-62 NSCLC, 45.6%; with NCI-H460 lung it was 16%; in the test on HOP-92 NSCLC it was 72.1%; with NCI-H522 lung it was 66%. Further, the results for the growth in the test with A549/ATCC NSCLC, with 786-0 renal and with COLO 205 colon were 64.4%, 25.7% and 89.1%, respectively.
On to `COC(=O)C[C@](O)(CCCC(C)(C)O)C(=O)O[C@H]1C(OC)=C[C@@]23CCC(=O)N2CCc2cc4c(cc2[C@@H]13)OCO4`, for which the growth in the test with NCI-H226 lung was 79.4%; in the test with NCI-H322M lung it was 112%; in the test with HOP-62 NSCLC, 93.1%; in the test on NCI-H460 lung, 44.3%; in the test with HOP-92 NSCLC, 116%; with NCI-H522 lung, 78.4%. Besides, the growth is 94.9% in the test with A549/ATCC NSCLC, 97.9% in the test with 786-0 renal and 118% in the test with COLO 205 colon.
For `CC(=O)OC[C@@]1(C)C2CC[C@]3(C)C(CC=C4C5CC(C)(C)CC[C@]5(C(=O)Nc5ccccc5)CC[C@]43C)[C@@]2(C)C[C@@H](OC(C)=O)[C@@H]1OC(C)=O` (stereo partly drawn), the growth in the test with NCI-H226 lung is 40.6%; with NCI-H322M lung, 61.1%; with HOP-62 NSCLC, 32.8%; in the test on NCI-H460 lung, 32%; with HOP-92 NSCLC, 40.1%; in the test with NCI-H522 lung, 42%. Moreover, the results for the growth in the test on A549/ATCC NSCLC, with 786-0 renal and in the test with COLO 205 colon were 39.6%, 45.7% and 45.5%, respectively.
In the case of `CN1CCN(c2ccc(Nc3nc(NCCCNC(=O)c4ccccc4)c4sccc4n3)cc2)CC1`, the growth in the test with NCI-H226 lung was 84.6%; in the test with NCI-H322M lung it was 84.2%; in the test with HOP-62 NSCLC it was 93.5%; with NCI-H460 lung, 67.6%; with HOP-92 NSCLC, 69.3%; in the test with NCI-H522 lung, 91.5%. Moreover, the results for the growth in the test on A549/ATCC NSCLC, in the test with 786-0 renal and with COLO 205 colon were 72.5%, 24.9% and 93.8%, respectively.
Turning to `O=C(NO)c1ccc(CN2CCN(c3nc(-c4ccccc4)c4ccccc4n3)CC2)cc1`, the growth is 3.26% (active) in the test on NCI-H226 lung; 23.6% in the test on NCI-H322M lung; 2.94% (active) in the test with HOP-62 NSCLC; 6.1% (active) with NCI-H460 lung; 37% in the test on HOP-92 NSCLC; -21.2% (active) in the test with NCI-H522 lung. The growth is 1.35% (active) in the test with A549/ATCC NSCLC, 14% in the test on 786-0 renal and 6.97% (active) in the test with COLO 205 colon.
For the compound `O=c1c2ccccc2nc(COc2ccccc2)n1/N=C/c1ccc(N2CCOCC2)cc1`, the growth is 66.6% with NCI-H322M lung; 18.4% in the test with HOP-62 NSCLC; 66.2% in the test on NCI-H460 lung; -1.3% (active) in the test on HOP-92 NSCLC; 33.6% with NCI-H522 lung; 73.7% in the test with A549/ATCC NSCLC. Further, the values for the growth with 786-0 renal and in the test on COLO 205 colon were 45.5% and 80.8%, respectively.
Consider `Nc1nc(-c2ccccc2)cs1`, for which the growth was 63.4% in the test on NCI-H226 lung; 99.4% with NCI-H322M lung; 52% in the test on HOP-62 NSCLC; 73.2% in the test with NCI-H460 lung; 60.9% in the test with HOP-92 NSCLC; -4.11% (active) with NCI-H522 lung. Further, the growth is 55.7% with A549/ATCC NSCLC, 93.7% in the test on 786-0 renal and 108% in the test with COLO 205 colon.
With `O=C(c1ccc(-n2c(=O)[nH]c3ccccc3c2=O)cc1)N1CCOCC1`, the growth in the test with NCI-H226 lung was 99.6%; in the test on NCI-H322M lung, 98.7%; in the test on HOP-62 NSCLC it was 134%; in the test on NCI-H460 lung it was 109%; in the test with HOP-92 NSCLC, 99.8%; in the test with NCI-H522 lung, 101%. Further, the growth with A549/ATCC NSCLC is 119%; in the test on 786-0 renal, 99.5%; with COLO 205 colon, 110%.
